Records with an inconclusive call do not appear. The source made the active and inactive calls. Unless noted, cut-off not given; nearly all actives show AC50 up to about 26 µM.
Key:
[1] = tested on: Hepatitis C virus NS3 helicase; assay: HCV NS3 helicase inhibitors, primary screen, biochemical, fluorescence polarization, LOPAC1280 library (AID 687035; in the data active means inhibition above about 37%); settings: Purified HCV NS3 helicase, Cy5-dT15 ssDNA binding fluorescence polarization; stronger effect = higher value; concentration not given here
[2] = Cy5 fluorescence quenching or enhancement artefacts, artefact control for HCV NS3 helicase inhibitor project, biochemical, LOPAC1280 (AID 687037; call rule not given here); settings: Cy5-DNA-NS3h complex fluorescence interference counterscreen
[3] = tested on: Aerobactin synthetase IucA (Klebsiella pneumoniae, hypervirulent); assay: IucA enzyme inhibition, biochemical, LOPAC library, absorbance readout (AID 1346212; call rule not given here;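 further: 100% = no compound wells and 0% = no enzyme wells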); settings: IucA enzyme assay, absorbance (OD) readout; stronger effect = lower value;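 tested at 8 µM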
[4] = sensitizers of A549 cells to miR-34 induction, primary screen, imaging, A549 dox-inducible miR-34, nuclei and caspase counts (AID 1347080;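 active means compounds whose cell count with miR-34 switched on is under 0.7 times the count with it off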); settings: A549 miR-34 inducible, Hoechst nuclei count, 48 h
[5] = phospholipid biosynthesis inhibitors in animal cells, primary screen, cell-based, LOPAC library, screen 4 (AID 1347384; call rule not given here); settings: phospholipid biosynthesis inhibition screen, at 10 µM
[6] = viability rescue of complex I mutant cybrids, primary screen, cell-based, galactose medium, ATP luminescence (AID 1645843;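 active means z-score of at least 1.8 in each of two replicates, scored against plate mean and spread of sample wells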;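 further: positive z means more ATP and so rescue of galactose-driven cybrid death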); settings: complex I mutant cybrid cells, 72 h, stronger effect = higher value
[7] = circadian clock period modulators, cell-based, LOPAC library, luminescence reporter (AID 2774; call rule not given here;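 further: values are relative to mean of DMSO wells on each plate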); settings: circadian reporter cells, at 7 µM, actives lie on both sides
[8] = growth inhibition of DIPG glioma cells, dose response, cell-based, SU-DIPG-XVII, MIPE5.0, CellTiter-Glo, qHTS (AID 1347060); settings: SU-DIPG-XVII viability, CellTiter-Glo ATP luminescence;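 on AC50: cells exposed to compound for 48 hours before viability readout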
[9] = growth inhibition of DIPG glioma cells, dose response, cell-based, SU-DIPG-XIII, MIPE4.0, CellTiter-Glo, qHTS (AID 1347061; cut-off not given, nearly all actives have AC50 up to about 37 µM;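 further: cells exposed to compound for 48 hours before readout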); settings: SU-DIPG-XIII viability, CellTiter-Glo ATP luminescence
[10] = SU-DIPG-VI glioma cell viability, MIPE4.0 library, CellTiter-Glo luminescence, qHTS (AID 1347066; cut-off not given, nearly all actives have AC50 up to about 30 µM;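 further: cells exposed to compound for 48 hours before readout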); settings: CellTiter-Glo ATP luminescence
[11] = JHH-DIPG-1 glioma cell viability, MIPE5.0 library, CellTiter-Glo luminescence, qHTS (AID 1347067); settings: JHH-DIPG-1 glioma viability, CellTiter-Glo ATP luminescence;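 further: cells exposed to compound for 48 hours before readout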
[12] = SU-DIPG-XXV glioma cell viability, MIPE5.0 library, qHTS (AID 1347068; cut-off not given, nearly all actives have IC50 up to about 30 µM;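 on IC50: cells exposed to compound for 48 hours before viability readout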)
[13] = liver-stage malaria parasite growth inhibition, primary screen, cell-based, HepG2, luciferase luminescence, HepG2 viability (AID 624349; in the data active means parasite load remaining mostly below about 12%, no sharp cut-off; inactive means mostly above about 10%;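 further: 100% = mean of DMSO negative control wells on the same plate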); settings: P. berghei liver stage in HepG2, luciferase luminescence, concentration not given here; parasite load remaining: stronger effect = lower value; viability: measured here: HepG2 viability without parasites
[14] = growth inhibition of DIPG glioma cells, dose response, cell-based, JHH-DIPG-1, MIPE4.0, CellTiter-Glo, qHTS (AID 1347062; cut-off not given, nearly all actives have AC50 up to about 27 µM;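 on AC50: cells exposed to compound for two days before readout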); settings: JHH-DIPG-1 viability, CellTiter-Glo ATP luminescence
[15] = growth inhibition of DIPG glioma cells, dose response, cell-based, SU-DIPG-IV, MIPE4.0, CellTiter-Glo, qHTS (AID 1347063; cut-off not given, nearly all actives have AC50 up to about 30 µM;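 further: compound exposure lasted 48 hours before the viability readout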); settings: SU-DIPG-IV viability, CellTiter-Glo ATP luminescence
[16] = growth inhibition of DIPG glioma cells, dose response, cell-based, SU-DIPG-XIII, MIPE5.0, CellTiter-Glo, qHTS (AID 1347064; cut-off not given, nearly all actives have AC50 up to about 23 µM;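 on AC50: cells exposed to compound for 48 hours before the viability read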); settings: SU-DIPG-XIII viability, CellTiter-Glo ATP luminescence
[17] = viability loss in pontine glioma line – cell-based, SU-DIPG-XXV, MIPE5.0, CellTiter-Glo, qHTS, dose response (AID 1347065); settings: CellTiter-Glo ATP luminescence;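 further: cells exposed to compound for 48 hours before ATP readout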
[18] = survival rescue of mitochondrial mutant cells in low glucose, primary screen, MELAS cybrids, Rieske KO mouse fibroblasts, CellTiter-Glo (AID 1508586;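 active means mean z-score across replicates of 1.96 or higher in either the MELAS or the Rieske mutant cell line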;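 further: z relative to plate mean and SD of compound and empty wells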)
[19] = stronger effect = lower value, cell number ratio, induced over uninduced
[20] = measured here: relative caspase fold change +Dox/-Dox
[21] = measured here: total cells with miR-34 induction, stronger effect = lower value
[22] = measured here: total cells without miR-34 induction
[23] = MELAS cybrid survival, CellTiter-Glo 48 h, stronger effect = higher value
[24] = Rieske KO mouse fibroblast survival, CellTiter-Glo 72 h

c1ccc(C2(c3ccccc3)CC2C2=NCCN2)cc1 (stereo unspecified)
11300: cell count [4, 21]
inactive: inhibition [1] -3% | fluorescence ratio (interference) [2] 0.9 | remaining activity [3] 115% | fold change [4, 19] 1.07 | outcome [5] | z-score [6] 0.18
10600: cell count [4, 22]
1.35: fold change [4, 20]

CC(=O)OCC1=C(C(=O)[O-])N2C(=O)[C@@H](NC(=O)CCC[C@@H](N)C(=O)[O-])[C@H]2SC1.[Zn+2]
10400: cell count [4, 21]
inactive: period change [7] -0.01 h | inhibition [1] 0% | fluorescence ratio (interference) [2] 0.9 | remaining activity [3] 102% | fold change ([4]; stronger effect = lower value) 1.04 | z-score [6] -0.275
10000: cell count [4, 22]
1.44: fold change [4, 20]

CCCN(CCC)[C@@H]1CCc2c(F)ccc(O)c2C1
inactive: period change [7] -0.015 h | remaining activity [3] 110%

CC(=O)O[C@@]12CO[C@@H]1C[C@H](O)[C@@]1(C)C(=O)[C@H](O)C3=C(C)[C@@H](O)C[C@@](O)([C@@H](OC(=O)c4ccccc4)[C@H]21)C3(C)C
inactive: outcome [9] | outcome [10] | outcome [11] | outcome [12]
active: AC50 [8] 23500 nM

COc1ccc2c(c1)/C(=C/c1cnc[nH]1)C(=O)N2
inactive: parasite load remaining [13] 16.5% | remaining activity [3] 119%
98.5%: viability [13]

C[C@]12CC[C@@H]3c4ccc(OC(=O)N(CCCl)CCCl)cc4CC[C@H]3[C@@H]1CC[C@@H]2OP(=O)(O)O
inactive: outcome [8] | outcome [9] | outcome [14] | outcome [15] | outcome [16] | outcome [17] | outcome [10] | outcome [11] | outcome [12]

COCC1(CO)C(=O)C2CCN1CC2 (stereo unspecified)
active: AC50 [8] 23500 nM | AC50 [9] 20900 nM | AC50 [14] 20900 nM | AC50 [15] 18700 nM | AC50 [16] 8330 nM | AC50 [17] 16600 nM | AC50 [11] 10500 nM
inactive: outcome [12]

CCOP(=O)(OCC)C(C)NC(=O)N(CCCl)N=O (stereo unspecified)
inactive: outcome [8] | outcome [9] | outcome [14] | outcome [16] | outcome [17] | outcome [10] | outcome [11] | outcome [12]

COC(=O)[C@]12CCC(C)(C)C[C@H]1[C@H]1C(=O)C=C3[C@@]4(C)C=C(C#N)C(=O)C(C)(C)[C@@H]4CC[C@@]3(C)[C@]1(C)CC2
active: AC50 [8] 3720 nM | AC50 [9] 2640 nM | AC50 [14] 590 nM | AC50 [15] 469 nM | AC50 [16] 3720 nM | AC50 [17] 2090 nM | AC50 [10] 743 nM | AC50 [11] 833 nM | IC50 [12] 10500 nM

CC(C)(O)/C=C\C(=O)[C@](C)(O)[C@H]1[C@H](O)C[C@]2(C)[C@@H]3CC=C4[C@@H](C=C(O)C(=O)C4(C)C)[C@]3(C)C(=O)C[C@@]12C
active: AC50 [8] 66.1 nM | AC50 [9] 18700 nM | AC50 [14] 105 nM | AC50 [15] 29.6 nM | AC50 [16] 52.5 nM | AC50 [17] 29.5 nM | AC50 [10] 8330 nM | AC50 [11] 52.5 nM | IC50 [12] 148 nM

C[C@]12CC[C@H]3[C@@H](CCC4=CC(=O)CC[C@@]43C)[C@@H]1CC[C@@H]2OC(=O)CCC1CCCC1
active: AC50 [9] 23500 nM
inactive: outcome [8] | outcome [14] | outcome [15] | outcome [16] | outcome [10] | outcome [12]

O=C1C=CC[C@@H]2[C@H]3CCCN4CCC[C@@H](CN12)[C@@H]34
inactive: outcome [8] | outcome [9] | outcome [16] | outcome [17] | outcome [10] | outcome [11] | outcome [12]

O=C(O)CNC(=O)c1c(O)c2ccccc2n(Cc2ccccc2)c1=O
inactive: outcome [8] | outcome [9] | outcome [14] | outcome [15] | outcome [16] | outcome [17] | outcome [10] | outcome [11] | outcome [12] | fold change [4, 19] 1.05 | z-score [18, 23] -0.124
0.358: fold change [4, 20]
-0.159: z-score [18, 24]
8330: cell count [4, 21]
7930: cell count [4, 22]

CC(C)[C@H]1C(=O)N[C@H](CO)Cc2c[nH]c3cccc(c23)N1C
inactive: outcome [8] | outcome [9] | outcome [10] | outcome [12]

CC12CCC3C(CCC4=C(O)C(=O)CCC43C)C1CCC2=O (stereo unspecified)
inactive: period change [7] -0.08 h | inhibition [1] -3% | fluorescence ratio (interference) [2] 1 | remaining activity [3] 113%

C/C=C(\C)C(=O)N[C@@H](c1ccccc1)[C@@H](O)C(=O)O[C@H]1C[C@@]2(O)[C@@H](OC(=O)c3ccccc3)[C@@H]3[C@]4(OC(C)=O)CO[C@@H]4C[C@H](O)[C@@]3(C)C(=O)[C@H](OC(C)=O)C(=C1C)C2(C)C
active: AC50 [8] 13.2 nM | AC50 [17] 23.5 nM
inactive: outcome [9] | outcome [14] | outcome [15] | outcome [10]

CCc1c(C(=O)C(N)=O)c2c(OCC(=O)O)cccc2n1Cc1ccccc1
0.396: z-score [18, 24]
1.11: fold change [4, 20]
8710: cell count [4, 22]
inactive: outcome [8] | outcome [9] | outcome [14] | outcome [15] | outcome [16] | outcome [17] | outcome [10] | outcome [11] | outcome [12] | fold change [4, 19] 0.89 | z-score [18, 23] -0.413
7750: cell count [4, 21]

CCCN(CCC)CCc1c[nH]c2ccc(C(N)=O)cc12
inactive: period change [7] 0.085 h | inhibition [1] 0% | fluorescence ratio (interference) [2] 1.1 | remaining activity [3] 109%

O=C(O)C(=O)c1cn(Cc2ccccc2)c2ccc(-c3ccc(OC(F)(F)F)cc3)cc12
inactive: outcome [8] | outcome [9] | outcome [14] | outcome [15] | outcome [17] | outcome [10] | outcome [11] | outcome [12]

CCN(CCCl)Cc1ccccc1Br
inactive: period change [7] -0.02 h | inhibition [1] -2% | fluorescence ratio (interference) [2] 1 | remaining activity [3] 111%

Cc1ccccn1.[Cl][Pt][Cl].[NH2-]
inactive: outcome [8] | outcome [9] | outcome [17] | outcome [12]

C/C(=C\c1csc(C)n1)[C@@H]1C[C@@H]2O[C@]2(C)CCC[C@H](C)[C@H](O)[C@@H](C)C(=O)C(C)(C)[C@@H](O)CC(=O)O1
active: AC50 [8] 2.63 nM | AC50 [17] 1.66 nM
inactive: outcome [9] | outcome [14] | outcome [15] | outcome [16] | outcome [10]

C[C@]12COC(=O)C[C@@H]1CC[C@@H]1[C@@H]2CC[C@@]2(C)[C@H]1CC[C@]2(C)O
inactive: outcome [8] | outcome [9] | outcome [14] | outcome [15] | outcome [16] | outcome [10] | outcome [11] | outcome [12] | z-score [18, 23] 0.293
0.228: z-score [18, 24]

Source: PubChem BioAssay
